Source: PubChem (National Center for Advancing Translational Sciences (NCATS))
VACV mCherry inh – vaccinia inhibition (mCherry reporter). Vaccinia virus mCherry reporter infection, fluorescence. Potency, µM (titrated, usually from 36.5 µM), for the others: at the highest dose activity change, negative = inhibition, most hits filed as inhibitors. 0.63% of 310,000 active. AID 720579; calls by dose curve; tested in A549 cells; note: nearly all actives have a fitted effect of over 35% in size
AMA1-RON2 inh – AMA1-RON2 (P. falciparum) interaction inhibition; Potency, µM (series often up to 58.2 µM), without a hit: at the top dose activity change, negative = inhibition, hits mostly inhibitors; AID 720542; AlphaScreen AMA1-biotinylated RON2 peptide binding; 0.2% of 360,000 active;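 note: 0% = vehicle wells and -100% = peptide control; nearly all actives have a fitted effect of over 45% in size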
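AMA1 (3D7) with his tag at 25 nM final met compounds first, then biotinylated RON2 peptide at 25 nM; detection used donor plus acceptor beads, 10 µg/mL apiece, read by AlphaScreen after 30 min at room temperature.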
VACV Venus inh – vaccinia inhibition (Venus reporter); Vaccinia virus Venus reporter expression, fluorescence; Potency, µM (titrated, usually from 36.5 µM), for the others: at the top dose activity change, negative = inhibition, usual class: inhibitors; 0.46% of 330,000 active; AID 720580; calls by dose curve; tested in A549 cells; note: nearly all actives have a fitted effect of over 30% in size
Pf growth 48h – P. falciparum growth inhibition at 48 hours (one generation); P. falciparum luciferase growth in erythrocytes, 48 h; Potency, µM (titrated, usually from 28.7 µM), without a hit: at the highest dose activity change, negative = inhibition, most hits filed as inhibitors; 5.9% of 310,000 active
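Cell-based growth assay: transgenic P. falciparum expressing firefly luciferase, cultured in red cells within RPMI 1640 containing 0.5% w/v Albumax, 24 mM bicarbonate and gentamycin. A drop in luciferase activity indicates inhibition.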
Pf growth 96h – P. falciparum growth inhibition at 96 hour, primary screen for plastid delayed-death inhibitors; P. falciparum luciferase reporter growth, 96 h; Potency, µM (top dose mostly 28.7 µM), for inactives: at the highest dose activity change, negative = inhibition, most hits filed as inhibitors; 6.9% of 320,000 active
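Two-generation exposure (96 h) targets delayed-death phenotype. Reporter parasites carrying integrated firefly luciferase, in red cells at 2% hematocrit and 0.05% parasitemia final, kept at 37 C, 5% CO2; luminescence loss indicates inhibition.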
The depositor's hits bear a star; i = inactive; ? = inconclusive; . = no result given; [ ] = another dose, or the depositor's remark. Hits are enriched below; roughly 8.7% of the tested compounds scored in any of these assays. Unless noted, calls come from the whole dose curve; as a rule, active = well fitted curve in the direction sought with a large enough effect; inconclusive = small, poorly fitted or top-dose-only effect, or another doubt; inactive = no such curve, though single readings can be large; an effect the other way counts as inactive or inconclusive. Unless noted, % is set by controls: 0 for no effect and ±100 for the full control effect; potency is the fitted concentration of half-maximal effect.

SMILES	VACV mCherry inh	AMA1-RON2 inh	VACV Venus inh	Pf growth 48h	Pf growth 96h
CN1CCCCC1c1cccnc1 (stereo not given)	-15.1%	.	-9.3%	.	.
CC1Cc2ccccc2N1C(=O)C1CCN(S(=O)(=O)c2cccs2)CC1 (stereo not given)	2.8%	16.8%	17.0%	-26.8%	0.928µM*
O=C1CS/C(=N/N=C\c2ccn[nH]2)N1	-11.6%	73.8%	-7.7%	-21.7%	1.85µM*
CN1CC(=O)N2C(Cc3c([nH]c4ccccc34)[C@H]2c2ccc3c(c2)OCO3)C1=O (stereo not given in full)	.	.	.	-6.2%	?
CCN(C(=O)COC(=O)c1c2c(nc3ccccc13)CCC2)c1c(N)n(Cc2ccccc2)c(=O)[nH]c1=O	.	-7.7%	.	.	.
Cc1ccc(N2CCN(c3ccc(C)cc3)C2c2cccnc2)cc1	-15.5%	-28.0%	-21.1%	.	1.31µM*
CC[N+](CC)(CC)CC[C@](O)(c1ccccc1)C1CCCCC1	.	.	.	6.42µM*	5.73µM*
Cc1ccc(-n2c(-c3ccco3)nc3c(cnn3-c3ccccc3Cl)c2=O)cc1	-10.5%	.	-8.2%	.	.
CC(NC(=O)Cn1cnnn1)C12CC3CC(CC(C3)C1)C2 (stereo not given)	-22.1%	17.4%	-20.3%	28.9%	32.9%
CCOC(=O)c1c(-c2ccc(C)cc2)csc1NC(=O)c1cc(=O)c2cc(Cl)ccc2o1	-0.3%	.	-2.7%	.	.
CCc1ccccc1N1CC23C=CC(O2)C(C(=O)OCC(C)C)C3C1=O (stereo not given)	-1.1%	10.4%	5.5%	.	3.7µM*
Cc1cccn2c(=O)c3cc(C(=O)NCCc4ccccc4)c(=N)n(Cc4ccco4)c3nc12	-29.6%	9.3%	-17.2%	1.47µM*	?
Cc1cc[n+](CC[n+]2ccc(C)cc2)cc1	-12.1%	12.0%	-3.7%	-7.2%	13.3%
CCOc1ccccc1-n1c(SCC(=O)NC(C)(C)C)nnc1-c1ccoc1C	-22.9%	-12.6%	-19.3%	13.1µM*	?
CCc1cccc(C)c1NC(=O)CCS(=O)(=O)c1ccc2c(c1)oc(=O)n2C	-3.9%	.	2.4%	.	.
Cc1cccc(C(=O)N2CCN(c3ccc([N+](=O)[O-])c(NCc4ccco4)c3)CC2)c1	.	?	-37.6%	?	11.7µM*
COc1cc(C)c(CNCCc2c[nH]c3ccccc23)cc1C	.	?	.	?	28.5%
O=C(CCN1C(=O)C2CC=C(Cl)CC2C1=O)Nc1ccccc1O (stereo not given)	i	-6.7%	-14.3%	-6.1%	1.04µM*
CCCC(=O)OC(C(=O)Nc1cc(C(F)(F)F)ccc1Cl)c1ccccc1 (stereo not given)	i	11.9%	-17.3%	13.1µM*	13.1µM*
CC(Oc1ccc(Cl)cc1)C(=O)Nc1ccc(S(=O)(=O)Nc2nccs2)cc1 (stereo not given)	0.6%	1.9%	21.3%	4.0%	18.8%
CCn1nc(C(=O)Nc2ccccc2N2CCCC2)c2ccccc2c1=O	?	?	-11.1%	?	?
CC(=O)NCCOc1cccc2ccccc12	.	11.3%	.	31.5%	?
CCc1ccccc1NC(=O)CCCSc1nc(-c2ccco2)cc(C(F)(F)F)n1	-14.3%	.	-3.1%	.	.
COc1ccc2c3c1O[C@H]1[C@@H](O)C=C[C@H]4C(C2)NCCC341 (stereo not given in full)	.	.	.	-12.3%	0.169µM*
O=C(c1cccc(Cl)c1)C1CCCN(Cc2ccc(N3CCNC3=O)cc2)C1 (stereo not given)	-17.6%	2.6%	-24.2%	?	9.28µM*
Cc1cc(O)c(Oc2cc(C)cc(O)c2O)c(O)c1	-14.1%	4.47µM*	-9.6%	1.5%	48.7%
COc1ccc(OC)c(S(=O)(=O)Nc2cc3c(cc2C)n(C)c(=O)c(=O)n3C)c1	-2.6%[7.34 µM]	.	-6.7%[7.34 µM]	.	.
COc1cc(-c2nn3c(Cc4ccccc4)nnc3s2)cc(OC)c1OC	.	57.4%	.	10.4µM*	43.2%
CC[N+](CC)(CC)CCCOC(=O)C(O)(c1ccccc1)C1CCCCC1 (stereo not given)	i[1.46 µM]	-7.8%	-6.8%	2.94µM*	.
CCOc1cc2[nH]c(=S)n(CCCOC)c(=O)c2cc1OCC	-14.9%	84.3%	-12.6%	-7.9%	6.57µM*
